Test results from PubChem BioAssay (NCATS).
Records with an inconclusive call do not appear. Activity calls are given as the source filed them. Calls come from the whole dose curve; as a rule, active = well fitted curve in the direction sought with a large enough effect; inconclusive = small, poorly fitted or top-dose-only effect, or another doubt; inactive = no such curve, though single readings can be large; an effect the other way counts as inactive or inconclusive.

How the values were obtained:
[1] = qHTS to identify inhibitors of the type 1 interferon - major histocompatibility complex class I in skeletal muscle: primary screen against the NCATS Pharmaceutical Collection (AID 1347407); settings: human skeletal muscle cells, IFN-b-induced MHC-I HiBiT luminescence, 24 h; series mostly up to 45.9 µM;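 note: luminescence of HiBiT knocked into endogenous HLA-B as interferon-induced MHC class I level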
Method in brief: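 Compounds […] were added to CRISPR-engineered HLA-B-HiBiT C25cl48 human myoblasts with 4.0 ng/ml IFN-beta. After 24 hrs at 37 C, cells were lysed and HiBiT luminescence measured.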

[2] = target: Protein phosphatase 1D (Homo sapiens) (UniProt O15297); assay: RapidFire Mass Spectrometry qHTS Assay for Modulators of WT P53-Induced Phosphatase 1 (WIP1) (AID 1347424); settings: WIP1 dephosphorylation of phosphopeptide, RapidFire MS; series mostly up to 63 µM;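 note: amount of dephosphorylated VEPPL-S-QETFS peptide product formed by WIP1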
Chain of Protein phosphatase 1D (Homo sapiens) (O15297 whole entry, looked up): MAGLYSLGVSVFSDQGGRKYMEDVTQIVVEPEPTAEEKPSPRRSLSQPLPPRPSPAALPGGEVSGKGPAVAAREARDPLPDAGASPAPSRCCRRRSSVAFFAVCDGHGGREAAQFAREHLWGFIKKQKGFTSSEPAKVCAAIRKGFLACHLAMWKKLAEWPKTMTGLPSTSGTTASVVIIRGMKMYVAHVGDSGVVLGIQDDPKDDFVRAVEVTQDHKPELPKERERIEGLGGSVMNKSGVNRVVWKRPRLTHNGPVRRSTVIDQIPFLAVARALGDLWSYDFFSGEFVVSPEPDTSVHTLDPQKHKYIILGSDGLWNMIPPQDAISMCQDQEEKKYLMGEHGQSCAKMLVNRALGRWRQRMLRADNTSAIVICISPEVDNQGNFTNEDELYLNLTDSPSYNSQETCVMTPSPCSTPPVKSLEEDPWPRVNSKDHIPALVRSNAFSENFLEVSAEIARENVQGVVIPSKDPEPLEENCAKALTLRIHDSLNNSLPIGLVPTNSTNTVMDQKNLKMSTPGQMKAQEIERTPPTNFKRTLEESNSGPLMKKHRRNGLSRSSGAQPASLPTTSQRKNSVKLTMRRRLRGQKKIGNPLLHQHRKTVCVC
Method in brief: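 10 nM WIP1 preincubated with compounds 1 hr at room temperature in pH 7.5 Tris buffer with 30 mM MgCl2, 1 mM TCEP; 2 uM VEPPL-pS-QETFS phosphopeptide for 5 min, formic acid quench; dephosphorylated product quantified by RapidFire MS against labelled standard.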

[3] = target: Protein phosphatase 1D (Homo sapiens) (UniProt O15297); assay: Rhodamine-PBP qHTS Assay for Modulators of WT P53-Induced Phosphatase 1 (WIP1) (AID 1347425); settings: recombinant WIP1, Rhodamine-PBP phosphate fluorescence, real-time; series mostly up to 57.5 µM
Method in brief: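 Steps: enzyme with Rh-PBP sensor and compounds, room-temperature incubation of 1 hr, baseline read, addition of VEPPL-pS-QETFS (10 uM final), kinetic fluorescence reads at 525/598 nm. Activity equals final minus baseline signal.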

[4] = qHTS to identify inhibitors of the type 1 interferon - major histocompatibility complex class I in skeletal muscle: primary screen against the NCATS LOPAC collection (AID 1347405); settings: iHSKM muscle cells, IFN-b-induced MHC-I HiBiT luminescence, 24 h; series mostly up to 45.9 µM;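 note: lytic HiBiT luminescence reporting HLA-B protein level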
Method in brief: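 CRISPR-engineered immortalized human myoblasts (C25cl48) with HiBiT fused to endogenous HLA-B*08:01, stimulated with 4 ng/ml IFN-beta. LOPAC compounds tested as a 7-point 1:4.3 titration (top 46 uM final), 24 h at 37 C; lytic HiBiT luminescence read.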

[5] = qHTS for inhibitors of adenylyl cyclases using a fission yeast platform: a pilot screen against the NCATS LOPAC library (AID 1347410); settings: S. pombe CHP2027, fbp1-GFP fluorescence, 18 h, yeast expressing mammalian AC9 and human GNAS; series mostly up to 57.5 µM
Method in brief: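 GFP from fbp1-GFP reporter, read by Acumen laser cytometry, indicates AC inhibition in fission yeast expressing AC9, GNAS and PDE4D2. Cells grown 18 h in the dark at 30C with compounds, final up to 57 uM.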

[6] = Validation qHTS assay for inhibitors of Activation Induced Cytidine Deaminase (AID): UDG Counterscreen signal (AID 1347427); settings: biochemical UDG counterscreen, fluorescence signal; series mostly up to 115 µM
Method in brief: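 Counterscreen read of UDG activity (2 U/mL, 4/3x) in the FRET deamination format with AID (1 uM, 4/3x), DJC20/DJC23 substrates (250 nM, 4x), 4 h at room temperature. NaOH stop, fluorescence at 560 ex/665 em.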

[7] = Primary qHTS for inhibitors of La Crosse Virus (LACV) - induced cell death in SH-SY5Y cells (AID 1508616); settings: SH-SY5Y LACV cytopathicity rescue, ATP luminescence, 6 d; series mostly up to 4.29 µM;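 note: top concentration of the series differs between compounds; higher means more rescue of cells from virus-induced death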
Method in brief: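 SH-SY5Y cells (6000/well) plated 24 h, then given compounds by pin transfer and LACV at 0.01 MOI for 6 days at 37C. Viability measured by ATPLite luminescence, normalized to infected DMSO and uninfected DMSO.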

[8] = Inflammasome Signaling qHTS Counterscreen: IL-1-beta AlphaLISA counterscreen against the NCATS CANVASS Library (AID 1347381); settings: Purified IL-1beta AlphaLISA signal interference counterscreen; series mostly up to 57.5 µM;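 note: cell-free check with purified IL-1β in medium and no THP-1 cells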
Method in brief: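 Cell-free interference check: compounds added to medium spiked with 4 pg purified IL-1β. Anti-IL-1β acceptor beads (6 ug/mL) with 0.6 nM biotinylated antibody added for 1 h at RT, then streptavidin donor beads (24 ug/mL) for 30 min in the dark. AlphaLISA read at 680/615 nm.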

[9] = Cytotoxicity qHTS for assessment of Hepg2 cells membrane integrity screened against the NCATS CANVASS Library (AID 1347387); settings: HepG2 LDH release (CytoTox-ONE) fluorescence, 5 h; series mostly up to 46.1 µM
Method in brief: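 HepG2 cells (2000/well) attached overnight, then exposed 5 hr at 37C to compounds in an 11-point series (0.59 nM - 46 uM final). LDH release from damaged membranes read fluorometrically (CytoTox-ONE; 560/590 nm) after 10 min at room temperature.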

[10] = qHTS assay for small molecule disruptors of mitochondrial membrane potential screened against the NCATS CANVASS Library (AID 1347389); settings: HepG2 mitochondrial membrane potential, m-MPI red/green ratio, 1.5 h; series mostly up to 46.1 µM; note: nearly all actives have a fitted effect of over 60% in size
Method in brief: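 HepG2 cells (2,000/well) plated overnight, then exposed to compounds in 11-point qHTS series for 1 h at 37C before 30 min Mito-MPS dye; depolarization read as fall in red aggregate (590 nm) to green monomer (535 nm) fluorescence.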

[11] = Secretion counterscreen for inhibitors of the SERCaMP assay screened against the NCATS CANVASS Library (AID 1347390); settings: SH-SY5Y constitutive GLuc secretion, luminescence, 20 h; series mostly up to 76.6 µM;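 note: light from luciferase secreted into medium read as a measure of general secretion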
Method in brief: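 Counterscreen for secretory-pathway interference: after 4 h attachment, SH-SY5Y-GLuc cells were exposed 20 hours to compounds (final 0.001 - 77 uM), then coelenterazine added and GLuc luminescence recorded; Brefeldin A served as control.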

[12] = qHTS for activators of Nrf2/ARE signaling pathway screened against the NCATS CANVASS Library (AID 1347391); settings: ARE-bla HepG2, beta-lactamase reporter, 16 h; series mostly up to 46.1 µM; note: nearly all actives have a fitted effect of over 60% in size
Method in brief: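 ARE-bla HepG2 beta-lactamase reporter cells exposed to compounds for 16 h at 37C; CCF4 substrate 2 h, fluorescence at ex 405 nm, em 460/530 nm. Viability by CellTiter-Glo luminescence.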

[13] = qHTS for activators of dead-cell proteases activity screened against the NCATS CANVASS Library (AID 1347392); settings: HepG2 cytotoxicity, dead-cell protease luminescence, 5 h; series mostly up to 46.1 µM;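 note: luminescence from protease leaking out of membrane-damaged cells cleaving impermeant substrate; rising signal means more cytotoxicity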
Method in brief: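 HepG2 cells, 2000/well, attached 18 h at 37C, then exposed to compounds (11-point qHTS) for 5 h. Dead-cell protease release read as luminescence from cell-impermeant AAF-aminoluciferin substrate after 15 min at room temperature.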

[14] = qHTS for inhibitors of ER calcium dysfunction: SERCaMP assay screened against the NCATS CANVASS Library (AID 1347393); settings: SH-SY5Y GLuc-SERCaMP secretion, thapsigargin, luminescence; series mostly up to 76.6 µM;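 note: lower secreted reporter signal means inhibitor of ER calcium depletion; nearly all actives have a fitted effect of over 40% in size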
Method in brief: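 SH-SY5Y GLuc-SERCaMP, 1000 cells/well, 4 h attach; cpd 16 h, 37C/5% CO2; thapsigargin (added as 6x 600 nM) 4 h; coelenterazine; luminescence. Reduced reporter release = ER Ca stabilization.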

[15] = Vero-766 cells viability qHTS against the NCATS CANVASS Library: Counterscreen for Zika virus inhibition assay (AID 1347394); settings: Vero 766 viability, CellTiter-Glo luminescence, 72 h; series mostly up to 46.1 µM; note: nearly all actives have a fitted effect of over 60% in size
Method in brief: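 CellTiter Glo luminescence measured cytotoxicity after 72 h at 37C in uninfected Vero 766 cells, plated at 1000 cells/well. Compounds were applied in an 11-point series. Wells without cells defined 100% inhibition.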

[16] = qHTS for inhibitors of Wild type Zika virus screened against the NCATS CANVASS Library (AID 1347396); settings: Vero cells, Zika virus CPE, CellTiter-Glo, 72 h; series mostly up to 45.9 µM;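 note: ATP luminescence of surviving cells so rescue from viral cell killing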
Method in brief: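 Using ATP-based luminescence (CellTiter Glo), this screen scores rescue of Vero 766 cells from wild-type Zika killing at 72 h post-infection. Compounds are tested in a concentration series.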

[17] = Viability qHTS for inhibitors of the SERCaMP assay screened against the NCATS CANVASS Library (AID 1347400); settings: SH-SY5Y SERCaMP cells viability, CellTiter-Glo, 48 h; series mostly up to 92.2 µM; note: nearly all actives have a fitted effect of over 70% in size
Method in brief: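 SH-SY5Y-GLuc SERCaMP MJH297-derived cells, 1000/well, plated 4 h, then exposed to compounds in an 11-point qHTS series for 48 h at 37C. Viability read as CellTiter-Glo luminescence.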

[18] = Redox Reaction Profiling qHTS: Assay Interference Panel against the NCATS CANVASS Library (AID 1347401); settings: resazurin-DTT redox cycling, fluorescence, 15 min; series mostly up to 57.1 µM
Method in brief: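 Compounds in 11-point series incubated with 5 uM resazurin and 200 uM DTT in 50 mM HEPES pH 7.3, 50 mM NaCl. Resorufin fluorescence (Ex 525/Em 598) read before and after 15 min in the dark.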

Measured: Potency

Oc1c(I)cc(I)c2cccnc12
inactive: [1] | [2] | [3]

CN1C2CCC1CC(OC(=O)c1c[nH]c3ccccc13)C2 (stereo not given)
inactive: [4] | [5] | [6] | [7]

CN1CCC[C@@H]1c1cccnc1
inactive: [8] | [9] | [10] | [11] | [12] | [13] | [14] | [15] | [16] | [17] | [18] | [1] | [2] | [3] | [7]

COCc1c(C(C)C)nc(C(C)C)c(/C=C/[C@@H](O)C[C@@H](O)CC(=O)O)c1-c1ccc(F)cc1
inactive: [1] | [2] | [3]

CC(=O)OCC(=O)[C@@]1(O)[C@H](C)C[C@H]2[C@@H]3CCC4=CC(=O)C=C[C@]4(C)[C@@]3(F)[C@@H](O)C[C@@]21C
inactive: [1] | [2] | [3] | [7]

CC(=O)Oc1ccc(C(=C2CCCCC2)c2ccc(OC(C)=O)cc2)cc1
inactive: [1] | [2] | [3] | [7]

CCOC(=O)c1cccc(N)c1
inactive: [1] | [2] | [3] | [7]

O=S1(=O)c2cccc3cccc(c23)N1CCCN1CCN(c2ccc(F)cc2)CC1
inactive: [1] | [2] | [3] | [7]

OC[C@@H](O)[C@@H](O[C@@H]1O[C@H](CO)[C@H](O)[C@H](O)[C@H]1O)[C@H](O)[C@@H](O)CO
inactive: [1] | [2] | [3] | [7]

Oc1c(I)cc(Cl)c2cccnc12
inactive: [1] | [2] | [3] | [7]

c1ccc(OCc2ccc(CCCN3CCOCC3)cc2)cc1
inactive: [1] | [2] | [3] | [7]

COc1cc(OC)cc(OC)c1
inactive: [1] | [2] | [3] | [7]

CC1(C)O[C@@H]2C[C@H]3[C@@H]4CCC5=CC(=O)CC[C@]5(C)[C@@]4(F)[C@@H](O)C[C@]3(C)[C@]2(C(=O)CCl)O1
inactive: [1] | [2] | [3] | [7]

CN=C(NC#N)NCCSCc1csc(N=C(N)N)n1
inactive: [1] | [2] | [3] | [7]

OC[C@H]1O[C@@H](n2cnc3c(=S)nc[nH]c32)[C@H](O)[C@@H]1O
inactive: [1] | [2] | [3] | [7]

c1ccc(-c2ccc(C(c3ccccc3)n3ccnc3)cc2)cc1 (stereo not given)
inactive: [1] | [2] | [3] | [7]

CCCCCCCCCCCCCCCCCC(=O)OCC(O)CO (stereo not given)
inactive: [1] | [2] | [3] | [7]

O=C(OCCOCCO)c1ccccc1Nc1cccc(C(F)(F)F)c1
inactive: [1] | [2] | [3] | [7]

Nc1ccc(C(=O)O)cc1
inactive: [1] | [2] | [3] | [7]

COc1ccc(C2C(=O)c3ccccc3C2=O)cc1
inactive: [1] | [2] | [3] | [7]

CCCCOc1ccc(OCCCN2CCOCC2)cc1
inactive: [1] | [2] | [3] | [7]

C=C1C(=C/C=C2\CCC[C@]3(C)[C@@H]([C@H](C)/C=C/[C@@H](O)C4CC4)CC[C@@H]23)C[C@@H](O)C[C@@H]1O
inactive: [1] | [2] | [3] | [7]

CCOc1ccc(NC(=O)CC(C)O)cc1 (stereo not given)
inactive: [1] | [2] | [3] | [7]

CCCSS/C(CCO)=C(\C)N(C=O)Cc1cnc(C)nc1N
inactive: [1] | [2] | [3] | [7]

CCN1CCC[C@H]1CNC(=O)c1c(OC)ccc(Br)c1OC
inactive: [1] | [2] | [3] | [7]

CNCC[C@@H](Oc1ccccc1C)c1ccccc1
inactive: [1] | [2] | [3] | [7]

Cc1cccn2c(=O)c(-c3nnn[nH]3)cnc12
inactive: [1] | [2] | [3] | [7]

COc1c2occc2c(OC)c2c(=O)cc(C)oc12
inactive: [1] | [2] | [3] | [7]

C[C@@H](CN(C)C)CN1c2ccccc2Sc2ccccc21
inactive: [1] | [2] | [3] | [7]

Cc1ccc(C(=O)C(C)CN2CCCCC2)cc1 (stereo not given)
inactive: [1] | [2] | [3] | [7]

Clc1ccc2c(c1)CCc1cccnc1C2=C1CCNCC1
inactive: [1] | [2] | [3] | [7]

COc1cc(/C=C/C(=O)O[C@H]2CC[C@]34C[C@]35CC[C@]3(C)[C@@H]([C@H](C)CCC=C(C)C)CC[C@@]3(C)[C@@H]5CC[C@H]4C2(C)C)ccc1O
inactive: [1] | [2] | [3] | [7]

CC(C)(Oc1ccc(Cl)cc1)C(=O)O
inactive: [1] | [2] | [3] | [7]

CC(Cc1ccccc1)(NC(=O)CN)c1ccccc1 (stereo not given)
inactive: [1] | [2] | [3] | [7]
